We go through 40 sequences from the supplement of paper PMC6555819.

The assay concerns VDR:RXRa (NR concentration 270 nM, RXRa partner concentration 90 nM). In words: PBM binding z-score (relative to random genomic background probes); higher = stronger binding; sequences stand for … in GC…GCGATTGACAGCGTAGAATGAAGG
On the procedure: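 Protein-binding microarray (Agilent 4x180K custom design, double-stranded 60-nt probes: 5' GC cap, 34-nt variable region, 24-nt constant primer region; full probe sequence given). Purified or IVT nuclear receptor:RXRα heterodimers (3:1 NR:RXRα, mostly 270:90 nM) or homodimers were incubated for 1 h in PBS with 2% milk and no ligand, then detected with Alexa488 antibodies. Fluorescence from o1-orientation probes (~5 replicates averaged) was converted to z-scores against 500 random hg19 background probes. Variable regions are seed direct-repeat (DR0–DR5) sites, all their single-nucleotide variants and half-site ablations.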
In turn, TCTGCTAGGTCAGTGGGTCAGCTAACGAGCTGCC had a PBM binding z-score of 1.5.

With GCTCGGAGGACAAGGTCCGAGCTTTGTCCGTAGA, the PBM binding z-score was -0.684.

CCTTACGGGTCAACGTTATAGCACGGGTGGTACG gave a PBM binding z-score of 3.03.

Consider CAAACTAGGTCACTGAGGTCAAAGTCCGTGCGTA, for which the PBM binding z-score stood at 7.99.

For the sequence TAGCATAGGTCATTCAGGGGCCAGTATAGAAAGC, the PBM binding z-score is 4.18.

As to GCGACTGCGGCAAAGCAGGTTACCATAAGGTTGG, the PBM binding z-score is -0.392.

Regarding CCTTACGGGTCTCGAGGTTATAGCACGACGAGCG, the PBM binding z-score turned out to be 0.479.

On to AGAATGAGGTTAATATCAGGGAAACAGAATACAT, for which the PBM binding z-score worked out at 1.04.

Turning to CCTACTGGGCCAAAAAGGGCATTGATGCCGATAA, the PBM binding z-score came out at 1.01.

CCTACTGGGCCATTCAGAGGTCGTTGATCATATG gave a PBM binding z-score of 1.49.

With CCAACTAGGTCATCCAGGACAGTGAATACATTGA, the PBM binding z-score worked out at 4.58.

On to CGAACTAGGGCATGAGTTGATAGCAAATGCCGAT, for which the PBM binding z-score stood at 0.0428.

On to GCTGCTAGGTCAATTGATGGTCAGCTAAAGCTCG, for which the PBM binding z-score came out at 0.815.

As to TCATATAGGTAAATAGGTGAAAGTCCGTAAGTTA, the PBM binding z-score was determined as 1.25.

As for AGAACGAGGGCAATGAGTTGATAGCGCGGGTGGC, the PBM binding z-score is 5.04.

TAGCCTAGGTCATGCGGGCCAGTTTAGTGTCGGC came in with a PBM binding z-score of 2.97.

On to CCTTACGGTTCACGAGGTTATAGCACGACGAGCG, for which the PBM binding z-score was 4.12.

As for TCATATAGGTAAATGCTAGGTGGAAGTCCGATCT, the PBM binding z-score was 0.687.

In turn, CCTACTGGGTCAAGGTCATTGATCAGTCAAAGCA returned a PBM binding z-score of 4.84.

ACTAGCAGGCGAAGTTTGGGTCACTCAAACAAAG yielded a PBM binding z-score of 0.191.

With GCAGACAGGTGAAACGCCGGTAACTCAGGGTGGC, the PBM binding z-score was -0.708.

ATCTCTAGTTAAAAGTTCAGTGAATCCCGAGGAT gave a PBM binding z-score of 1.29.

CAAACTAGGTCACGTAAGGTCAAAGTCGAATGAC yielded a PBM binding z-score of 7.01.

GCGACTGGGGCACCAGCAGGTTACCATAACTTAA yielded a PBM binding z-score of -0.157.

CAAACTAGGTCACAGAGGTGAAAGTCCGTGCGTA had a PBM binding z-score of 5.99.

In turn, TTACCAAGGTGAAGGTGGTTGATCCCTCTGTAGA came in with a PBM binding z-score of 0.0919.

The sequence ATATCTAGGTTACATCCGGGTCATTCAGGCTATG gave a PBM binding z-score of 4.23.

Take CCTTACGGGTCATTCCAGGTTATAGCATCGGAGT: the PBM binding z-score was determined as 4.87.

As for ACAAGCAGGCCAAGTTTGGGTCACTCAAACAAAG, the PBM binding z-score was found to be 0.676.

The sequence ACTAGCAGGCCAAGTTTGGGTCACCCAAACAAAG displayed a PBM binding z-score of 1.13.

Take CCTACTGGGCCATCAAGTCATTGATATCAACGTT: the PBM binding z-score is -0.0971.

Turning to ATCTCTAGGTAACAAAGTTCAGTGAATGCCGAAC, the PBM binding z-score was 3.18.

Take CGTCCAAAGTCAGCAGGTCAGTGAAAGCGACGTG: the PBM binding z-score was determined as 0.372.

In turn, TCATATAGGTAAACAGATGAAAGTCCGTAAGTTA had a PBM binding z-score of 1.17.

With CCGAGTAGGTTATGGGGCACTCAGGCAACGGTGA, the PBM binding z-score was -0.0808.

CCTACTGGGCCAAAAAGGTCATGGATGCCGATAA showed a PBM binding z-score of 4.54.

On to CGAACGAGGGCATGAGTTGATAGTAAATGCCGAT, for which the PBM binding z-score was found to be 1.17.

The sequence CCTAATGGGCCAAGGTCATTGATCAGTCAAAGCA registered a PBM binding z-score of 3.37.

As for ACTAGTTCGTCAGCTGAGGTCACACACAATTCGG, the PBM binding z-score was determined as 4.7.

With CGAACGAGGGCATGAGTTGATAGAAAATGCCGAT, the PBM binding z-score is 1.29.
